Assay results: PubChem BioAssay (Tox21)
Records with an inconclusive call do not appear. A call without a number means that no potency is given here. The source made the active and inactive calls. Calls follow the shape of the dose curve; as a rule, active = well fitted cell-killing curve with a large enough effect in the repeat runs; inconclusive = weak or mixed curves, or effect the other way; inactive = flat fitted curve, though single readings scatter.

Test: qHTS RealTime-Glo MT Cell Viability Assay in HepG2 cells - 0 hour (AID 1224889); also: nearly all actives have a fitted effect of over 50% in size
Conditions: RealTime-Glo luminescence; series mostly up to 76.8 µM
Source text: U.S. Tox21 Program National Center for Advancing Translational Sciences [NCATS] NIH Chemical Genomics Center [NCGC] U.S. Environmental Protection Agency [EPA] National Institutes of Environmental Health Sciences [NIEHS] National Toxicology Program [NTP] U.S. Food and Drug Administration [FDA] Tox21 Assay Overview: Measure of cell viability is critical in the cell-base assay. Analysis of cell viability is necessary for the characterization of cell responses to cytotoxic drugs and environmental stress. A RealTime-Glo MT Cell Viability Assay to monitor cell viability in real time of continues cell culture during 40 hours of compound treatment was used to screen Tox21 10K library compounds in HepG2 cells. The RealTime-Glo MT Cell Viability Assay is a nonlytic, homogeneous, bioluminescent method to measure cell viability in real time using a simple, plate-based method. The assay involves adding NanoLuc luciferase and a cell-permeant prosubstrate to cells in culture. Viable cells reduce the proprietary prosubstrate to generate a substrate for NanoLuc luciferase. This substrate diffuses from cells into the surrounding culture medium, where it is rapidly used by the NanoLuc Enzyme to produce a luminescent signal. The signal correlates with the number of viable cells, making the assay well suited for cytotoxicity studies.
Tox21 Assay Protocol Summary: The mixture of HepG2 cell suspension and reagents were dispensed at 600cells/6 ul/well in 1536-well tissue culture treated black solid bottom plates using a Multidrop dispenser. After the assay plates were incubated at a 37 C/5% CO2 incubator for 5 hours, 23 nL of compounds dissolved in DMSO, positive and negative controls was transferred to the assay plate by a pintool work station. The plates were incubated at 37 C for 40 hours. The luminescence intensity were measured at 0h, 8h, 16h, 24h, 32h and 40h time points using ViewLux plate reader during compound treatment.

Question: For CC(=O)CC(=O)Nc1ccccc1C, which Potency is on record?
Answer: inactive

Question: Which Potency does the source give for O=C(O)CCCC[C@@H]1SC[C@@H]2NC(=O)N[C@@H]21 here?
Answer: inactive

Question: For O=C(O)c1cc(=O)c2c(OCC(O)COc3cccc4oc(C(=O)O)cc(=O)c34)cccc2o1, which Potency is on record?
Answer: inactive

Question: For COc1ccc(NC(C)=O)cc1N, which Potency is on record?
Answer: inactive

Question: Which Potency does the source give for C#C[C@]1(O)CC[C@H]2[C@@H]3CCC4=CC(=O)CC[C@@H]4[C@H]3CC[C@@]21C here?
Answer: inactive

Question: For CCc1cccc(C)c1N, which Potency is on record?
Answer: inactive

Question: For O=C(O)c1ccccc1C(c1ccc(O)cc1)c1ccc(O)cc1, which Potency is on record?
Answer: inactive

Question: Which Potency does the source give for COc1ccc(Nc2ccccc2)c(C)c1 here?
Answer: inactive

Question: For CCc1ccc(CCOc2ccc(CC3SC(=O)NC3=O)cc2)nc1 (stereo not given), which Potency is on record?
Answer: inactive

Question: Which Potency does the source give for Cc1cc(C)c(C)cc1C here?
Answer: inactive

Question: For C/C=C1/CC2C=CC1C2 (stereo not given), which Potency is on record?
Answer: inactive

Question: For CCN(CC)c1ccc(C(=O)c2ccccc2C(=O)O)c(O)c1, which Potency is on record?
Answer: inactive

Question: For Cc1cccc(O)c1, which Potency is on record?
Answer: inactive

Question: Which Potency does the source give for ON=C1CCCCC1 here?
Answer: inactive

Question: For CN(C)CCC(c1ccc(Cl)cc1)c1ccccn1 (stereo not given), which Potency is on record?
Answer: inactive

Question: With CCCCCC(N)=O as the compound, how does the Potency read?
Answer: inactive

Question: For COc1cc(Cc2cnc(N)nc2N)cc(OC)c1OC, which Potency is on record?
Answer: inactive

Question: For O=S1(=O)CC=CC1, which Potency is on record?
Answer: inactive

Question: Which Potency does the source give for CN(C)CCCN here?
Answer: inactive

Question: With CC[C@H](C)C(=O)O[C@H]1C[C@@H](C)C=C2C=C[C@H](C)[C@H](CC[C@@H]3C[C@@H](O)CC(=O)O3)[C@H]21 as the compound, how does the Potency read?
Answer: inactive

Question: Which Potency does the source give for FC(F)(F)c1ccc(Cl)c(Cl)c1 here?
Answer: inactive

Question: With C=C(C)C(=O)Nc1ccc(Cl)c(Cl)c1 as the compound, how does the Potency read?
Answer: inactive

Question: For CCCCCCCC(=O)OC, which Potency is on record?
Answer: inactive

Question: For CCCCCCCCCCCCCCO, which Potency is on record?
Answer: inactive

Question: Which Potency does the source give for CC(C)(N)CO here?
Answer: inactive

Question: Which Potency does the source give for O=C(O)c1cc(O)c(O)c(O)c1 here?
Answer: inactive

Question: With O=C(O)[C@H](O)[C@@H](O)[C@H](O)[C@H](O)CO as the compound, how does the Potency read?
Answer: inactive

Question: With O=C(O)c1ccc(C(=O)O)cc1 as the compound, how does the Potency read?
Answer: inactive

Question: With CCCCCCOCCO as the compound, how does the Potency read?
Answer: inactive

Question: Which Potency does the source give for O=c1[nH]nnc2ccccc12 here?
Answer: inactive

Question: For CCCCCCCCCCCCCCCO, which Potency is on record?
Answer: inactive

Question: For COS(C)(=O)=O, which Potency is on record?
Answer: inactive

Question: For O=C1CCC(N2C(=O)c3ccccc3C2=O)C(=O)N1 (stereo not given), which Potency is on record?
Answer: inactive

Question: For CC(=O)CC(=O)Nc1ccccc1, which Potency is on record?
Answer: inactive

Question: For Cc1occc(=O)c1O, which Potency is on record?
Answer: inactive

Question: With CSCCC=O as the compound, how does the Potency read?
Answer: inactive

Question: Which Potency does the source give for Cc1ccc(N(C)C)cc1 here?
Answer: inactive

Question: Which Potency does the source give for CC(C)c1ccc(S(=O)(=O)O)cc1 here?
Answer: inactive

Question: With CC1CCC2CC1C2(C)C (stereo not given) as the compound, how does the Potency read?
Answer: inactive

Question: Which Potency does the source give for C=C(C)C(=O)O[C@H]1C[C@@H]2CC[C@@]1(C)C2(C)C here?
Answer: inactive
